From PubChem BioAssay (EPA / NIEHS)
Records with an inconclusive call do not appear. The source made the active and inactive calls. How the source made its calls, unless noted: active means hit-call score of the fitted dose curve at least 0.9, where 1 is the maximum; inactive means score below 0.9.

Assays:
[1] = read-out: Interleukin 6 (IL6), IL6 (gene 3569); test: BSK_BT_xIL6: BioMAP Diversity Plus: BT Assay for Interleukin 6 (IL6) Biomarker Activity (AID 2284228); settings: primary human B cells with PBMC
Method in brief: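 IL-6 secretion measured (Luminex xMAP) in human primary B cell + PBMC co-culture at 24 h of chemical exposure; DMSO served as negative control and activity baseline, with curves fitted for increase.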

[2] = read-out: Tumor necrosis factor (Homo sapiens) (UniProt P01375); test: BSK_BT_xTNFa: BioMAP Diversity Plus: BT Assay for Tumor necrosis factor alpha (TNF-alpha) Biomarker Activity (AID 2284230); settings: primary human B cells with PBMC
Method in brief: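 Endpoint derived in the positive direction versus DMSO vehicle. Cells: B cells together with PBMC, exposed 24 h before TNF-alpha in the medium was read on the Luminex xMAP platform.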

[3] = read-out: Vascular cell adhesion molecule 1 (VCAM1), VCAM1 (gene 7412); test: BSK_MyoF_VCAM1: BioMAP Diversity Plus: MyoF Assay for Vascular cell adhesion molecule 1 (VCAM1) Biomarker Activity (AID 2284231); settings: primary human lung fibroblasts
Method in brief: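 VCAM-1 levels, lung fibroblasts, ELISA, 24 h exposure, increase scored relative to DMSO.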

[4] = UKN2_HCS_IMR90_cell_viability: Viability Assessment in the University of Konstanz (UKN) Leist Lab Neural Crest Cell Migration Assay in human induced IMR90 Pluripotent Stem Cells (UKN2) (AID 2284233);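 further: cells exposed to compound for 24 h after a 24 h migration phase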
Method in brief: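 After calcein-AM/Hoechst staining, viability is quantified by high-content fluorescence imaging, relative to DMSO, in iPSC (IMR90)-derived neural crest cells. Exposure lasts 24 h, starting after a 24 h migration period on PLO/laminin/fibronectin coating.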

[5] = CCTE_Mundy_HCI_Cortical_NOG_NeuronCount: CCTE's Neurite Outgrowth Assay in rat cortical cells for Neuron Count, Mundy Lab (AID 2284236; active means hit-call score of the fitted dose curve at least 0.9, where 1 is the maximum;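 further: neurons counted by imaging betaIII-tubulin and Hoechst stained cortical cells; cells exposed to compound for about 48 hours before fixation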)
Method in brief: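 Read-out: neuron number by high-content imaging of betaIII-tubulin (Alexa Fluor-488) and Hoechst-labelled rat primary cortical cells.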

[6] = CCTE_Mundy_HCI_Cortical_NOG_BPCount: CCTE's Neurite Outgrowth Assay in rat cortical cells for Branch Point Count, Mundy Lab (AID 2284237);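 on AC50: branch points counted about two days after chemical exposure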
Method in brief: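 Measured 50.33 h after dosing, this morphology endpoint uses rat primary cortical cultures labelled for betaIII-tubulin. Branch points are quantified by high-content imaging, with DMSO as negative control and baseline.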

[7] = read-out: Collagen I, COL1A1 (gene 1277); test: BSK_MyoF_CollagenI: BioMAP Diversity Plus: MyoF Assay for Collagen I Biomarker Activity (AID 2284238); settings: primary human lung fibroblasts
Method in brief: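 Measured by ELISA: Collagen I from human lung fibroblasts 24 h after compound addition, analysed for signal gain with DMSO as baseline; overt toxicity read from SRB staining of parallel cultures at the same time.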

[8] = read-out: Collagen III, COL3A1 (gene 1281); test: BSK_MyoF_CollagenIII: BioMAP Diversity Plus: MyoF Assay for Collagen III Biomarker Activity (AID 2284239); settings: primary human lung fibroblasts
Method in brief: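 Multiplexed cell assay in lung fibroblasts, harvested at 24 h post-dose. Collagen III detected by ELISA, with positive-direction fitting relative to DMSO vehicle.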

[9] = CCTE_Mundy_HCI_hNP1_Casp3_7: CCTE's Caspase-Glo 3/7 Assay in human neuroprogenitor cells for Apoptosis, Mundy Lab (AID 2284240)
Method in brief: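 Apoptosis is scored by activated caspase-3/7 luminescence in WA09-derived neural progenitor cells, measured 26.5 h after chemical dosing. Values represent gain of signal relative to DMSO vehicle.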

[10] = CCTE_Mundy_HCI_hNP1_CellTiter: CCTE's Cell Titer-Glo 2 Assay in human neuroprogenitor cells for Viability, Mundy Lab (AID 2284241; active means hit-call score of the fitted dose curve at least 0.9, where 1 is the maximum;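 on AC50: a hit is a drop in ATP luminescence versus DMSO meaning reduced viability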)
Method in brief: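 Human neural progenitor cells (hNP1, WA09-derived) were plated on poly-L-ornithine/laminin and grown 40 to 44 hours at 37 °C, 5% CO2 before chemical addition. Twenty-four hours later, ATP was measured by CellTiter-Glo luminescence; loss of signal versus DMSO indicates reduced viability.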

[11] = CCTE_Mundy_HCI_Cortical_Synap_Neur_Matur_NeuronCount: CCTE's Synaptogenesis and Neurite Maturation Assay in rat cortical cells for Neuron Count, Mundy Lab (AID 2284242; active means hit-call score of the fitted dose curve at least 0.9, where 1 is the maximum;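 further: hits reduce neuron count versus DMSO baseline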)
Method in brief: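 Measured at DIV 12: fluorescently labelled neurons (Hoechst nuclei, MAP2) in rat primary cortical cultures, counted by high-content imaging. AraC suppressed glia from DIV 5; DMSO served as negative control.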

[12] = read-out: Interleukin 17F (IL17F), IL17F (gene 112744); test: BSK_BT_xIL17F: BioMAP Diversity Plus: BT Assay for Interleukin 17F (IL17F) Biomarker Activity (AID 2284243); settings: primary human B cells with PBMC
Method in brief: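 Luminex readout of IL-17F secretion, 24 h; cells: human B cells with PBMC; positive-direction analysis, DMSO control.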

[13] = read-out: Actin alpha 1 (ACTA1), ACTA1 (gene 58); test: BSK_MyoF_ACTA1: BioMAP Diversity Plus: MyoF Assay for Actin alpha 1 (ACTA1) Biomarker Activity (AID 2284244); settings: primary human lung fibroblasts
Method in brief: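 MyoF fibroblast system (human lung); a-SMA quantified via ELISA at 24 h; DMSO-normalised, gain-of-signal endpoint.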

[14] = read-out: Interleukin 2 (IL2), IL2 (gene 3558); test: BSK_BT_xIL2: BioMAP Diversity Plus: BT Assay for Interleukin 2 (IL2) Biomarker Activity (AID 2284245); settings: primary human B cells with PBMC
Method in brief: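 Co-cultures of primary human B cells and PBMC are treated with chemical and sampled at 24 h. IL-2 secretion is quantified by Luminex xMAP, with DMSO-treated wells as baseline.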

[15] = read-out: Basic fibroblast growth factor (bFGF), FGF2 (gene 2247); test: BSK_MyoF_bFGF: BioMAP Diversity Plus: MyoF Assay for Basic fibroblast growth factor (bFGF) Biomarker Activity (AID 2284246); settings: primary human lung fibroblasts
Method in brief: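 Fibroblasts from human lung, 24 h dosing. bFGF by ELISA; gain of signal over DMSO.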

[16] = read-out: Collagen IV, COL4A1 (gene 1282); test: BSK_MyoF_CollagenIV: BioMAP Diversity Plus: MyoF Assay for Collagen IV Biomarker Activity (AID 2284247); settings: primary human lung fibroblasts
Method in brief: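 Lung fibroblasts (human primary) treated with chemicals were assayed after 24 h for Collagen IV using an ELISA, with DMSO serving as negative control and baseline for a positive-direction fit.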

[17] = read-out: Interleukin 17A (IL17A), IL17A (gene 3605); test: BSK_BT_xIL17A: BioMAP Diversity Plus: BT Assay for Interleukin 17A (IL17A) Biomarker Activity (AID 2284229); settings: primary human B cells with PBMC
Method in brief: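 Human primary B cells plus PBMC, treated 24 h with chemicals; supernatant IL-17A quantified on Luminex xMAP beads. Gain of signal over DMSO control scored as activity.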

[18] = read-out: Monokine induced gamma interferon (MIG), CXCL9 (gene 4283); test: BSK_KF3CT_MIG: BioMAP Diversity Plus: KF3CT Assay for Monokine induced gamma interferon (MIG) Biomarker Activity (AID 2284248); settings: primary human keratinocytes with fibroblasts
Method in brief: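 MIG in dosed human skin co-cultures was measured by ELISA at 24 h, relative to DMSO.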

[19] = read-out: Collagen I, COL1A1 (gene 1277); test: BSK_hDFCGF_CollagenI: BioMAP Diversity Plus: hDFCGF Assay for Collagen I Biomarker Activity (AID 2284250); settings: primary human foreskin fibroblasts
Method in brief: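 Readout: Collagen I by ELISA after 24 h compound treatment of primary human foreskin fibroblasts. Endpoint analysed for increases relative to DMSO; total protein by SRB in parallel wells flagged cytotoxicity.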

[20] = UKN4_HCS_LUHMES_cell_viability: Viability Assessment in the University of Konstanz (UKN) Leist Lab Neurite Outgrowth Assay in human LUHMES cells (UKN4) (AID 2284232)
Method in brief: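 Measured in replated, 2-day-differentiated LUHMES cells treated 24 h; stained 30 min with H-33342 and calcein-AM before high-content imaging.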

Measured: AC50

Chain of Tumor necrosis factor (Homo sapiens) (P01375 whole entry, looked up): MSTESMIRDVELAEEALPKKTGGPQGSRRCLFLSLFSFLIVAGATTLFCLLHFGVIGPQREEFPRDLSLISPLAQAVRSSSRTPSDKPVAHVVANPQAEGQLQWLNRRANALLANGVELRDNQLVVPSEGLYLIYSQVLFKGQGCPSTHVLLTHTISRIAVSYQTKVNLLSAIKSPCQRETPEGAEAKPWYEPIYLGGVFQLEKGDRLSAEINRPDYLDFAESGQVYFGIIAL

Cc1ccccc1OP(=O)(Oc1ccccc1C)Oc1ccccc1C
active: [1] 20 µM | [2] 31 µM | [3] 11.4 µM | [4] 8.46 µM | [5] 24.1 µM | [6] 18 µM | [7] 9.92 µM | [8] 10 µM | [9] 10.8 µM | [10] 18.3 µM | [11] 2.83 µM | [12] 27.3 µM | [13] 9.16 µM | [14] 20 µM | [15] 33.3 µM | [16] 20 µM

OC(Cc1ccccc1Cl)(Cn1cncn1)C1(Cl)CC1 (stereo not drawn)
inactive: [1] | [2] | [3] | [7] | [8] | [12] | [13] | [14] | [15] | [16]

CCOP(=S)(OCC)OP(=S)(OCC)OCC
inactive: [1] | [17] | [2] | [3] | [7] | [8] | [12] | [13] | [14] | [15] | [16]

COCC(=O)N(c1c(C)cccc1C)[C@H](C)C(=O)OC
inactive: [1] | [2] | [3] | [7] | [8] | [12] | [13] | [14] | [15] | [16]

CC(C)(COCC1CO1)COCC1CO1 (stereo not drawn)
inactive: [1] | [17] | [2] | [3] | [7] | [8] | [13] | [14] | [15] | [16]
active: [12] 24.5 µM

CC(C=O)Cc1ccc2c(c1)OCO2 (stereo not drawn)
inactive: [1] | [2] | [3] | [7] | [8] | [12] | [13] | [14] | [15] | [16]

C#CCOC(=O)/C=C(C)/C=C/CC(C)CCCC(C)C (stereo not drawn)
inactive: [1] | [2] | [7] | [8] | [12] | [14] | [15] | [16]
active: [3] 20 µM | [13] 16.4 µM

CCOC(=O)CCN(SN(C)C(=O)Oc1cccc2c1OC(C)(C)C2)C(C)C
active: [1] 33.4 µM | [17] 26.5 µM | [2] 36.7 µM | [3] 33.1 µM | [12] 30 µM | [13] 29.3 µM | [14] 36.3 µM
inactive: [7] | [8] | [15] | [16]

CCN(CC)C(=O)C(Cl)=C(C)OP(=O)(OC)OC
active: [8] 0.016 µM | [13] 0.0702 µM
inactive: [1] | [2] | [3] | [7] | [12] | [14] | [15] | [16]

O=S(=O)(c1ccc(Cl)cc1)c1cc(Cl)c(Cl)cc1Cl
inactive: [1] | [2] | [3] | [7] | [8] | [13] | [15] | [16]
active: [12] 25.1 µM | [14] 20 µM

O=C(CCl)NCO
inactive: [1] | [2] | [3] | [7] | [8] | [12] | [13] | [14] | [15] | [16]

c1ccc2sc(SNC3CCCCC3)nc2c1
inactive: [1] | [3] | [7] | [8] | [13] | [15] | [16]
active: [2] 37.6 µM | [12] 32.1 µM | [14] 28.9 µM

CCCCCCCCCCCCN(C)C
inactive: [1] | [2] | [3] | [7] | [8] | [12] | [13] | [14] | [15] | [16]

OCCCCO
inactive: [18] | [19]

O=S1OC[C@@H]2[C@H](CO1)[C@]1(Cl)C(Cl)=C(Cl)[C@@]2(Cl)C1(Cl)Cl (stereo partly drawn)
inactive: [4]
active: [20] 27 µM

C[C@]12CC[C@@H](O)C[C@@H]1CC[C@@H]1[C@@H]2CC[C@]2(C)C(=O)CC[C@@H]12
inactive: [1] | [2] | [3] | [7] | [8] | [12] | [13] | [14] | [15] | [16]

Cc1c([N+](=O)[O-])c(C)c([N+](=O)[O-])c(C(C)(C)C)c1[N+](=O)[O-]
active: [3] 20 µM | [7] 32.1 µM | [12] 28.1 µM | [13] 33 µM
inactive: [1] | [2] | [8] | [14] | [15] | [16]

Cc1cc(C(F)(C(F)(F)F)C(F)(F)F)ccc1NC(=O)c1cccc(I)c1C(=O)NC(C)(C)CS(C)(=O)=O
inactive: [20] | [5] | [6] | [9] | [10]

CCOP(=S)(OCC)SCS(=O)(=O)C(C)(C)C
inactive: [1] | [2] | [3] | [7] | [8] | [12] | [13] | [14] | [15] | [16]

O=c1oc2ccccc2c(O)c1C(CC(O)c1ccc(-c2ccc(Br)cc2)cc1)c1ccccc1 (stereo not drawn)
active: [3] 6.21 µM | [7] 1.94 µM | [8] 2.53 µM | [13] 2.76 µM | [15] 11.5 µM | [16] 5.33 µM
inactive: [1] | [2] | [12] | [14]
